These results are taken from publication PMC7862700, “An all-to-all approach to the identification of sequence-specific readers for epigenetic DNA modifications on cytosine”.

What all share (test): DAPPL (digital affinity profiling via proximity ligation, sequencing); 10 mM Tris-HCl pH 7.5, 50 mM NaCl, 1 mM DTT, 4% glycerol, room temperature, 30 min; GST-TFs on glutathione beads, 16-mer random dsDNA library, 0.1% formaldehyde crosslink after washing; high values mean tight binding
Common to all, as to conditions: protein: recombinant; tags: N-terminal GST; dsDNA, one strand shown

The target of assay [1] is T1, FLI1 (Homo sapiens, UniProt Q01543 1-452).
T1 sequence: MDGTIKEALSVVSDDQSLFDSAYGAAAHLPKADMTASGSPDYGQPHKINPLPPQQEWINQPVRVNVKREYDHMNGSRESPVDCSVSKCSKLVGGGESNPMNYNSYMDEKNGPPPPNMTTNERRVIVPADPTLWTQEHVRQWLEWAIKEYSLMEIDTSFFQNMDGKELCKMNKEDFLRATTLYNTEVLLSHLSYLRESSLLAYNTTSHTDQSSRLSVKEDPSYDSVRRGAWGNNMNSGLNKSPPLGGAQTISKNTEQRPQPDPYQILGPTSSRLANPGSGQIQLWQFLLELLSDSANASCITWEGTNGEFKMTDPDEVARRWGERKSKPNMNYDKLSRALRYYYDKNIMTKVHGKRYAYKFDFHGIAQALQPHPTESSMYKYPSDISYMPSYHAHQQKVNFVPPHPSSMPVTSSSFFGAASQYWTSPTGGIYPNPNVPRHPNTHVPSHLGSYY
The procedure, abridged: (§1)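 Human transcription factors were made in yeast as GST fusions, captured on glutathione beads and barcoded with DNA. With a tag-only sample included, the pool was incubated with 200 nmole of a random double-stranded 16-mer DNA library in Tris/NaCl/DTT/glycerol buffer at room temperature for 30 min, then crosslinked with 0.1% formaldehyde after washing, ligated by proximity, amplified and sequenced. For binding signal, each hexamer's read frequency for a factor is divided by its frequency for the tag-only sample.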

The target of assay [2] is ELF1 (Homo sapiens, UniProt P32519 1-619). Put shortly: as §1
Chain of ELF1 (P32519 whole entry): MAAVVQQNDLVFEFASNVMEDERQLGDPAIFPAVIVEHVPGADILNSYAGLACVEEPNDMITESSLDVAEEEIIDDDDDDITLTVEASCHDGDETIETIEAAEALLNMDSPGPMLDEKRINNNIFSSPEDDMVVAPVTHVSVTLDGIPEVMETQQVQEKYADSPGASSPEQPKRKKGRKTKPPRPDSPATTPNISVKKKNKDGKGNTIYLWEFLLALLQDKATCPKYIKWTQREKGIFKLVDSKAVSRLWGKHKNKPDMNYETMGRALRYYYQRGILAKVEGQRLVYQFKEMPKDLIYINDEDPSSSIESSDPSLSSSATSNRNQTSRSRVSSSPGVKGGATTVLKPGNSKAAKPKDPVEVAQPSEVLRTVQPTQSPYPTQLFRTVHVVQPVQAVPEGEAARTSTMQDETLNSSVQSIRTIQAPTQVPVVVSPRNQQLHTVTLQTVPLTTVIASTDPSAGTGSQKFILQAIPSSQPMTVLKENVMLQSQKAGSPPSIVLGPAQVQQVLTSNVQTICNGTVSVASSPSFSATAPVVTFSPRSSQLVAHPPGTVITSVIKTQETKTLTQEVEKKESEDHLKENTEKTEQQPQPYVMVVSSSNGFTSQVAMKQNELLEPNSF
Assay [3] addresses T2, SPIC (Homo sapiens, UniProt Q8N5J4 1-248).
T2 sequence: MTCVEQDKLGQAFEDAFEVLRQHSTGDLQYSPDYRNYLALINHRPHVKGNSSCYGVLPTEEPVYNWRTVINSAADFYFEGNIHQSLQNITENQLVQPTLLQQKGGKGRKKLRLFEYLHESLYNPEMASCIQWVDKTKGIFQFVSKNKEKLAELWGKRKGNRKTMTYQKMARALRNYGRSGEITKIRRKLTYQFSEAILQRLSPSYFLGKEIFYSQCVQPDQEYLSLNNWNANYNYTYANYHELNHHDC
Put shortly:
as §1

Assay [4] concerns the target T3, ETV2 (Homo sapiens, UniProt O00321 1-342).
T3 sequence: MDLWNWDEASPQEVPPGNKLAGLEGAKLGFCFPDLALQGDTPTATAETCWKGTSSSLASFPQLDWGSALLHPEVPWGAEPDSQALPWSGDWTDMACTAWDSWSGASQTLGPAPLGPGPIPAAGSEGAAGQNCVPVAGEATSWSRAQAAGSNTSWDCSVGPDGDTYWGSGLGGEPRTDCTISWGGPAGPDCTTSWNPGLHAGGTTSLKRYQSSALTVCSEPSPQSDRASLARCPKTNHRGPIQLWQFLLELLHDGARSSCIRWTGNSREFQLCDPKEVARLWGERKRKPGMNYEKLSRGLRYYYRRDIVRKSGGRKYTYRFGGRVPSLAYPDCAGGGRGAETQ
The procedure, abridged:
as §1

Assay [5] concerns the target T4, ERF (Homo sapiens, UniProt P50548 1-548).
T4 sequence: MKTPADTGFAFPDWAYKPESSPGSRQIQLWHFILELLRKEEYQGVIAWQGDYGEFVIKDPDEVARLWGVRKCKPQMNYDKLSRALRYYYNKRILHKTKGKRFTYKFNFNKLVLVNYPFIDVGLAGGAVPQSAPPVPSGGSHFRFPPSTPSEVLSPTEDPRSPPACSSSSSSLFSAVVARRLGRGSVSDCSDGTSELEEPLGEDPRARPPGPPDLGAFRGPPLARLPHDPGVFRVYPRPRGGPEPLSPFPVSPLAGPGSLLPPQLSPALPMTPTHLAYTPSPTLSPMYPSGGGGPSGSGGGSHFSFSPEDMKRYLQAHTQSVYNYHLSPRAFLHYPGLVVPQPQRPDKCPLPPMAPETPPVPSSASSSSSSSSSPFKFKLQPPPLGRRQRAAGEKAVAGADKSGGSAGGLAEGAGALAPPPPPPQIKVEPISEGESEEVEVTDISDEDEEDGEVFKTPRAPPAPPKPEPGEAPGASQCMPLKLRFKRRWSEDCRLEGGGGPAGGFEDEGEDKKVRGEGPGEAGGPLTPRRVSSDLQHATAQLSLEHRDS
The procedure, abridged: as §1

In assay [6] the target is T5, ETV3L (Homo sapiens, UniProt Q6ZN32 1-361).
T5 sequence: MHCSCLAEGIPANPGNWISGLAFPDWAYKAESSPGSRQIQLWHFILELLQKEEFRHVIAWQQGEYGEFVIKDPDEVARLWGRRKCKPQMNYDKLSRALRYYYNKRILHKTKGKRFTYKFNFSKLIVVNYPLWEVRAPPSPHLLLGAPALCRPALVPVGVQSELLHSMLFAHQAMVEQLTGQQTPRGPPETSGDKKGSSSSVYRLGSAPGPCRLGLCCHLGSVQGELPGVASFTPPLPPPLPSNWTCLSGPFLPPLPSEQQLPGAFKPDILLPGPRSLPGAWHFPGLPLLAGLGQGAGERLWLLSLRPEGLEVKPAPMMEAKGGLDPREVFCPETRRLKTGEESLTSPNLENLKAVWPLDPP
The procedure, abridged:
as §1

Assay [7] concerns the target T6, ETV7 (Homo sapiens, UniProt Q9Y603 1-341).
T6 sequence: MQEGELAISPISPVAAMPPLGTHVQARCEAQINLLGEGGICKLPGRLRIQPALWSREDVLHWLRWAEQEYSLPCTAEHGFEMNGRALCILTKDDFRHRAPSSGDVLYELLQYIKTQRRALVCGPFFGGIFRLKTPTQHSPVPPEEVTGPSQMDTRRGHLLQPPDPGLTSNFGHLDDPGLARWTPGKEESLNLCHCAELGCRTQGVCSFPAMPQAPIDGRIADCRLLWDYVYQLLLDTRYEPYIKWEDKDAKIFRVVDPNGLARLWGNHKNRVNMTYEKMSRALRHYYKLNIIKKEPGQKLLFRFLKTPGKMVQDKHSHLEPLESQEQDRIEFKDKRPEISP
The procedure, abridged: as §1

Assay [8] deals with T7, GABPA (Homo sapiens, UniProt Q06546 1-454).
T7 sequence: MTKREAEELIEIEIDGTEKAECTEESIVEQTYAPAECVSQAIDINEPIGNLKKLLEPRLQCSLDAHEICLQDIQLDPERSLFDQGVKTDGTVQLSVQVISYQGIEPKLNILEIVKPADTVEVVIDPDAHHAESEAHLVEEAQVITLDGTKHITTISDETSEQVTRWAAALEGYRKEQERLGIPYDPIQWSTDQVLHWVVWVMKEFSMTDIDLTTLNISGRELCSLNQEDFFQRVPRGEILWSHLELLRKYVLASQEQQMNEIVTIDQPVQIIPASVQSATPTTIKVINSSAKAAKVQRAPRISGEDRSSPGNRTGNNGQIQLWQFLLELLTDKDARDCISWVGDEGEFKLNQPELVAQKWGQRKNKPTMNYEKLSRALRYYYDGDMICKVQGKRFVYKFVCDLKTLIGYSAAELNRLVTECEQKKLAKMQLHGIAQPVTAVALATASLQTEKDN
The procedure, abridged: as §1

The target in assay [9] is SPIB (Homo sapiens, UniProt Q01892 1-262). Put shortly: as §1
Chain of SPIB (Q01892 whole entry): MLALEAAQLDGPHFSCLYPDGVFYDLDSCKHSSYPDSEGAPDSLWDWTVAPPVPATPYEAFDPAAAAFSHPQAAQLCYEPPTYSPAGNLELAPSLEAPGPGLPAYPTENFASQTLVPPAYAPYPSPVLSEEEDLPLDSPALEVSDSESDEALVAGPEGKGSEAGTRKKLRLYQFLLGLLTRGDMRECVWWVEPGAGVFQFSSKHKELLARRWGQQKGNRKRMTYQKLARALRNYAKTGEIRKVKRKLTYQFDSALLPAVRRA
Assay [10] addresses T8, ELK4 (Homo sapiens, UniProt P28324-2 1-405).
T8 sequence: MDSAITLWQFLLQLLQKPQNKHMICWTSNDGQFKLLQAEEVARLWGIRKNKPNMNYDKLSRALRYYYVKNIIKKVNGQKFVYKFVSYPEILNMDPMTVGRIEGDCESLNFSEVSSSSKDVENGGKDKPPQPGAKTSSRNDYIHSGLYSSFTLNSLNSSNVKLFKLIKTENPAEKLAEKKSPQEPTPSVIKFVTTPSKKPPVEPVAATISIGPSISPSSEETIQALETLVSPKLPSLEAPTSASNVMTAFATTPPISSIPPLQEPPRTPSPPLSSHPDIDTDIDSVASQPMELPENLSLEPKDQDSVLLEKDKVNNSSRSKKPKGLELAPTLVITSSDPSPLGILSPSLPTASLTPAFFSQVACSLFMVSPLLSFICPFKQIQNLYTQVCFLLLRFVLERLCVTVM
Put shortly:
as §1

Assay [11] addresses T9, ELF3 (Homo sapiens, UniProt P78545 1-371).
T9 sequence: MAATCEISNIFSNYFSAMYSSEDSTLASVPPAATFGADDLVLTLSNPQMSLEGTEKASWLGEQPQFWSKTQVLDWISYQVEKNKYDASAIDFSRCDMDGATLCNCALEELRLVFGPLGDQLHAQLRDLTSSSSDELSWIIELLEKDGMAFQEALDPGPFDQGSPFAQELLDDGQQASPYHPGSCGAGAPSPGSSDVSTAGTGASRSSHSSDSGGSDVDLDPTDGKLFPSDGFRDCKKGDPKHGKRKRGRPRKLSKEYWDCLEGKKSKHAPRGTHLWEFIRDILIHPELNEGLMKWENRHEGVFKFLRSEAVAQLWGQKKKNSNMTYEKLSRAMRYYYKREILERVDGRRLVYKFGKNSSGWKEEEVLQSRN
Put shortly:
as §1

Assay [12] deals with ETV1 (Homo sapiens, UniProt P50549 1-477). The procedure, abridged:
as §1

Assay [13] concerns the target T10, ETS2 (Homo sapiens, UniProt P15036 1-469).
T10 sequence: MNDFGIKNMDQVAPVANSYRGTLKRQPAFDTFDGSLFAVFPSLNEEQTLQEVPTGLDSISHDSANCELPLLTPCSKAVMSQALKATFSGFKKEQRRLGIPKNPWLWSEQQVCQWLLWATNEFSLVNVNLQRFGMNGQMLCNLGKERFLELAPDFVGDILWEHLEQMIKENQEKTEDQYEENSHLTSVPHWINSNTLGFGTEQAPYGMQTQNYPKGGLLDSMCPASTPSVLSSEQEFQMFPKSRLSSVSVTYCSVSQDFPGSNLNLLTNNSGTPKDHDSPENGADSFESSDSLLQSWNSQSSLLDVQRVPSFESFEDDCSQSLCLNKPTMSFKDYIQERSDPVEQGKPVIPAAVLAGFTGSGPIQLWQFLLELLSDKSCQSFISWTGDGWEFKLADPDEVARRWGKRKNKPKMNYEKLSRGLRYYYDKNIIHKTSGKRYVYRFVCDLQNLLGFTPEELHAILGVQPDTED
Put shortly: as §1

Chain of ETV1 (P50549 whole entry): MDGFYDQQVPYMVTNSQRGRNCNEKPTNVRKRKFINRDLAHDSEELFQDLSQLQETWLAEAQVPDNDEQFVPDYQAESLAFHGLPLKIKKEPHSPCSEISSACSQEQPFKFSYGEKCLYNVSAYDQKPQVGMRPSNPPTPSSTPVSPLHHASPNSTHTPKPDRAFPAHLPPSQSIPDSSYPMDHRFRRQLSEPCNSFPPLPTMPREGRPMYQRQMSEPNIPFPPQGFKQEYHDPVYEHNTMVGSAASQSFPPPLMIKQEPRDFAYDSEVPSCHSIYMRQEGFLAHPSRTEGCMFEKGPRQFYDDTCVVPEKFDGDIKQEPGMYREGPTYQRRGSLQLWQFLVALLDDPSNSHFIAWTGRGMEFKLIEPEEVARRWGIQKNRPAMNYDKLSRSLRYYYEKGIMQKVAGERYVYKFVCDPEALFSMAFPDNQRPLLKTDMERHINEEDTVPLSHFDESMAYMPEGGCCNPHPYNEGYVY

Consider GCGTTG, for which the binding signal in [1] is 1.1 fold enrichment (6-mer frequency, TF over GST control); in assay [2], 1.01 fold enrichment (6-mer frequency, TF over GST control); in assay [3], 1.03 fold enrichment (6-mer frequency, TF over GST control); in assay [4], 1.01 fold enrichment (6-mer frequency, TF over GST control); in assay [5] it was 1.12 fold enrichment (6-mer frequency, TF over GST control); in [6], 1.03 fold enrichment (6-mer frequency, TF over GST control). Moreover, the binding signal in [7] is 1.01 fold enrichment (6-mer frequency, TF over GST control).
As to ATGCGT, the binding signal is 1.06 fold enrichment (6-mer frequency, TF over GST control) in assay [1]; 1.07 fold enrichment (6-mer frequency, TF over GST control) in assay [8]; 1.03 fold enrichment (6-mer frequency, TF over GST control) in assay [9]; 1.07 fold enrichment (6-mer frequency, TF over GST control) in assay [3]; 1.15 fold enrichment (6-mer frequency, TF over GST control) in assay [10]; 1.18 fold enrichment (6-mer frequency, TF over GST control) in assay [4]. Besides, the binding signal in assay [11] is 1.07 fold enrichment (6-mer frequency, TF over GST control); in assay [12], 1.02 fold enrichment (6-mer frequency, TF over GST control); in assay [5], 1.01 fold enrichment (6-mer frequency, TF over GST control); in [6] it was 1.1 fold enrichment (6-mer frequency, TF over GST control); in assay [13] it was 1.02 fold enrichment (6-mer frequency, TF over GST control); in assay [7], 1.16 fold enrichment (6-mer frequency, TF over GST control).
